# A selection: hits, their analogues and other compounds. The true share with any hit is near 1.9%.
# FPR ligand = human FPR ligands by binding competition, primary screen, cell-based, FPRL1 counter-screen, flow cytometry; fMet-Leu-Phe receptor (Homo sapiens), P21462; AID 440, 2006; FPR-expressing cells, fluorescent ligand binding; hit rate 0.74% among 24,000; inhibition, % (concentration not given with the values);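 further: 0% = buffer wells and 100% = receptor blocker peptide wells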
# VLA-4 antagonist = inhibitors of LDV-FITC binding to Mn2+-activated VLA-4, primary screen, Jurkat cells | hit rate 0.2% among 24,000 | LDV-FITC binding with Mn2+, flow cytometry; 100% = Mn2+-driven binding gain fully reversed | Integrin alpha-4 (Homo sapiens), P13612 | inhibition, % at 10 µM (by protocol) | AID 529, 2006;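 active means inhibition above 50%; inconclusive means compound itself fluorescent, judged against control cell fluorescence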;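 further: 0% = Mn2+ stimulated cells lacking compound and 100% = ligand binding without Mn2+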
# Prostate diff = activators of LNCaP prostate cell differentiation, primary screen, flow cytometry side scatter | 4 d | hit rate 0.56% among 24,000 | AID 795, 2007 | side scatter shift, % at 10 µM;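 active means side scatter shift above 30%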;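 further: androgen-responsive LNCaP prostate cancer cells in charcoal-stripped serum medium; percent of cells past a gate set so DMSO wells show 10% shift; higher shift means more granular cells and more differentiation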
# VLA-4 agonist = enhancers of LDV-FITC binding to VLA-4 integrin, primary screen, Jurkat cells, flow cytometry; activation, % at 10 µM (by protocol); 24,000 tested, under 10 active;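 active means fluorescent ligand binding to cells raised by more than 40% of the manganese-induced maximum; inconclusive means compound's own fluorescence above 85% of the ligand control signal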;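 further: 0% = ligand binding without compound and 100% = manganese-stimulated maximal binding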
# FPRL1 binder = human FPRL1 ligands by binding competition, primary screen, cell-based, FPR counter-screen, flow cytometry | inhibition, % (test concentration not listed) | FPRL1-expressing cells, fluorescent ligand binding inhibition | hit rate 0.3% among 24,000 | AID 441, 2006;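 further: 0% = buffer alone and 100% = receptor blocker peptide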
# Target sequence (P25090 whole entry, looked up): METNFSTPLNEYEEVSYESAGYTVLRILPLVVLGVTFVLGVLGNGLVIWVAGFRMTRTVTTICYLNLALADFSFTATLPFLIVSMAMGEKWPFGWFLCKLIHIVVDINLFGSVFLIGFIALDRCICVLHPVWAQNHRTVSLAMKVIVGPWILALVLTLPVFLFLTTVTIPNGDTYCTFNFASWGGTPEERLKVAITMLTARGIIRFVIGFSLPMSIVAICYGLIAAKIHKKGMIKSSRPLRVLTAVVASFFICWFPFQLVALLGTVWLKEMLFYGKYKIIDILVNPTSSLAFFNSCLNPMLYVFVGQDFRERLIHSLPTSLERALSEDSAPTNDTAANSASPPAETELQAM
# Autofluor Jurkat = compound autofluorescence on Jurkat cells, primary screen, artefact control for VLA-4 allosteric ligand project, cell-based, flow cytometry; hits give high values; 1 = vehicle-only cell background; fluorescence ratio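 (tested at 10 µM compound in the well)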; hit rate 0.61% among 24,000; AID 576, 2007;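 active means fluorescence ratio above 2.44, which is 1 plus 3 SD of all ratios; inconclusive means signal too bright to measure linearly, ratio around 10 or more; inactive means fluorescence ratio below 2.44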;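 further: green fluorescence of cells measured with 488 nm excitation and 530 nm emission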
# Numbers without * were called inactive; ? = inconclusive; nt = no result given. Unless noted, no stated cut-off is given here; in the data, active means inhibition above about 30%; inconclusive means no clear call, values can overlap the other calls; inactive means below that.
SMILES,FPR ligand,VLA-4 antagonist,Prostate diff,VLA-4 agonist,FPRL1 binder,Autofluor Jurkat
CCN1CCN(CCNC(=O)C2CCCN(Cc3nc(-c4cccc(Cl)c4)oc3C)C2)CC1 (stereo unspecified),-1,?,44*,?,-1,0.83
COCCCNC(CC(=O)Nc1ccc(N(C)C)cc1)C(=O)O (stereo unspecified),0,?,13,?,0,1.6
COc1cccc(C2C(C(=O)c3ccc(C)o3)=C(O)C(=O)N2CCCN(C)C)c1 (stereo unspecified),6,-4,8,4,7,1.1
O=C(C1=C(O)C(=O)N(CC2CCCO2)C1c1cccnc1)c1ccco1 (stereo unspecified),39*,nt,nt,nt,-6,nt
COc1ccc(CCNC(=O)CSc2nnc(CNC(=O)c3ccccc3F)o2)cc1OC,-5,-4,6,0,-6,0.97
Cc1nnc(N2C(=O)C(O)=C(C(=O)c3ccco3)C2c2ccc(F)cc2)s1 (stereo unspecified),2,0,8,-9,1,1
COc1cccc(C2C(C(=O)c3cc4ccccc4o3)=C(O)C(=O)N2c2cc(C)on2)c1OC (stereo unspecified),54*,nt,nt,nt,2,nt
CCCCNC(=O)c1sc(=S)n2c1[nH]c(=O)c1ccccc12,89*,?,12,?,4,1.3
CCOC(=O)CSc1nnc(CNC(=O)c2cc(OCC)c(OCC)c(OCC)c2)n1C,-6,16,3,11,51*,0.92
COc1ccccc1S(=O)(=O)Cc1ccc(C(=O)NC(C)c2ccc3c(c2)OCCO3)o1 (stereo unspecified),4,-7,3,-6,-1,1.1
COc1cccc(-c2nc(CS(=O)(=O)CC(=O)NCCC(C)C)c(C)o2)c1,34*,22,3,0,2,1
Cc1ccc(C)c2[nH]c(=O)c(CN(CCN3CCCC3)C(=O)Nc3cccc(Cl)c3)cc12,-2,7,73*,-2,-3,1.1
CC1(C)Cc2ccccc2C(N)=C1C#N,0,-16,4,-2,22,0.96
CC1Cc2ccccc2N1C(=O)Cn1c(=O)oc2cc(S(=O)(=O)N3CCCCC3)ccc21 (stereo unspecified),-8,?,1,?,-7,5.1*
CCOc1ccc(C2C(C(=O)c3ccco3)=C(O)C(=O)N2Cc2cccnc2)cc1 (stereo unspecified),50*,nt,nt,nt,5,nt
NC(=O)NC(=O)CSc1cccc(C(F)(F)F)c1,3,-11,10,1,-4,1
COc1cc(C)c(N)cc1C(C)C,-9,-11,3,2,-5,1.1
CN1CCN(C(=O)Cn2c(=O)oc3cc(S(=O)(=O)NCc4ccccc4)ccc32)CC1,0,0,4,0,-1,0.9
C=CCOc1ccc(C2C(C(=O)c3ccco3)=C(O)C(=O)N2Cc2cccnc2)cc1 (stereo unspecified),25,-36,15,4,25,0.97
O=C(CCCn1c(=O)[nH]c2ccccc2c1=O)NC1CCCCCC1,2,-5,4,2,1,1
Cc1ccc(C)c(/C(O)=C2/C(=O)C(=O)N(CCN3CCOCC3)C2c2ccc(C)o2)c1 (stereo unspecified),0,nt,nt,nt,-2,nt
c1ccc2c(c1)CCCN2c1nc2ccccc2n2cnnc12,-6,?,4,?,-6,2.6*
Cc1cc2nc(C3CCN(CC4COc5ccccc5O4)CC3)[nH]c2cc1C (stereo unspecified),-6,-7,10,0,-4,1.2
O=C(NC1CCCCC1)c1sc(=S)n2c1[nH]c(=O)c1ccccc12,62*,?,6,?,-3,1.3
Cc1cc(NC(=O)Nc2cc(C)nn2-c2ccccc2)n(-c2ccccc2)n1,10,4,2,-8,-1,1.1
SMILES,FPR ligand,VLA-4 antagonist,Prostate diff,VLA-4 agonist,FPRL1 binder,Autofluor Jurkat
CCCC(=O)N1CCN(S(=O)(=O)c2cc(Cl)ccc2OC)CC1,-1,10,4,4,1,0.84
CCOC(=O)c1cc2c(=O)n3ccccc3nc2n(CCCOC)c1=NC(=O)c1cccnc1,-2,10,nt,0,-1,1.1
COC(=O)c1cc2oc(C)cc2n1CC(=O)Nc1cc(C)cc(C)c1,16,-14,8,0,-11,1.1
O=C1CC(Cc2ccccc2)C(=O)N1CCCn1ccnc1 (stereo unspecified),-2,-18,11,3,-5,1
COC(=O)c1ccc(/C(O)=C(\C#N)c2nc3ccccc3s2)cc1,-5,?,12,?,-45,2.7*
O=C(C1=C(O)C(=O)N(Cc2ccccc2)C1c1ccncc1)c1ccco1 (stereo unspecified),32*,-10,4,6,2,1.1
Cc1noc(/C=C/c2ccco2)c1S(=O)(=O)N1CCC(C(=O)N2CCc3ccccc3C2)CC1,-4,12,43*,-8,-6,1.1
CCN(CC)S(=O)(=O)c1ccc(NC(=O)Cn2cnc3ccccc3c2=O)cc1,0,-5,14,-3,1,1
O=c1c2c(nc3c(-c4ccc(Cl)cc4)c[nH]n13)CCCC2,71*,nt,nt,nt,1,nt
O=C(Cn1c(=O)oc2cc(S(=O)(=O)N3CCc4ccccc43)ccc21)N1CCCCC1,-2,?,13,?,1,1.2
CN1CCN(CCCNC(=O)Nc2cccc3ccccc23)CC1,5,-8,3,-4,32*,1.1
CC1Cc2ccccc2N1C(=O)C1CCCN(S(=O)(=O)c2cccc3cccnc23)C1 (stereo unspecified),-6,?,8,?,-12,3.6*
Cc1cc2c(cc(C(=O)OCC(=O)NCc3cccs3)n2C(C)C)o1,-1,-30,12,14,1,1
Cc1ccc(S(=O)(=O)Nc2nc3ccccc3nc2NCc2ccco2)cc1,-3,?,9,?,2,4.8*
COc1cc2c(cc1OC)C(C)N(C(=O)c1cc3n(n1)C(C(F)(F)F)CC(c1ccco1)N3)CC2 (stereo unspecified),-6,12,2,-14,-5,1
COc1ccc(N2CCN(C(=O)C3CCCN(S(=O)(=O)c4cccc5cccnc45)C3)CC2)cc1 (stereo unspecified),-11,7,11,1,2,1
CCOC(=O)CSc1nnc(CNC(=O)c2cc(OC)c(OC)c(OC)c2)n1C,2,15,7,1,-2,0.99
O=c1c2c(nc3c(-c4cccc5ccccc45)c[nH]n13)CCC2,-14,nt,nt,nt,-1,nt
CC(=O)SCC(=O)N=c1sc2cc(F)ccc2n1C,56*,-15,14,8,34*,0.99
